The source of these data is PubChem BioAssay (EPA / NIEHS).

Molecules are shown by their SMILES. “And” between values parts separate entries of the source, which are not always exact repeats. Equal entries are not always repeated. A structure can be active in one record and inactive in another. The source made the active and inactive calls. The calls were made as follows: active = hit-call score of the fitted dose curve at least 0.9, where 1 is the maximum; inactive = score below 0.9.

Assay [1] in a line: ATG_GLI_CIS: Attagene CIS-FACTORIAL HepG2 Assay for human Zinc Finger Protein GLI1 (AID 2282945). To be noted: HepG2, Attagene cis-factorial reporter mRNA, GLI element; actives raise or lower the signal. In outline:
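Bidirectional curve fits relative to DMSO, using reporter mRNA levels from RT-PCR plus capillary electrophoresis. Cells were HepG2 transiently carrying cis-regulated reporter constructs, harvested 24 h after dosing.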

For assay [2], the target named is Bile acid receptor (Homo sapiens) (UniProt Q96RI1). Description: ATG_IR1_CIS: Attagene CIS-FACTORIAL HepG2 Assay for human Nuclear Receptor Subfamily 1 Group H Member 4 (NR1H4), IR1 submotif (AID 2282946). As to conditions: IR1 reporter transcription, actives raise or lower the signal. Summed up: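 Cells (human HepG2) carry transiently transfected cis-promoter reporter transcription units. Compounds are incubated 24 h, total RNA is reverse-transcribed and amplified, and labelled fragments are resolved by capillary electrophoresis. Curves use DMSO as baseline.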
Chain of Bile acid receptor (Homo sapiens) (Q96RI1 whole entry, looked up, the tested form may be a part): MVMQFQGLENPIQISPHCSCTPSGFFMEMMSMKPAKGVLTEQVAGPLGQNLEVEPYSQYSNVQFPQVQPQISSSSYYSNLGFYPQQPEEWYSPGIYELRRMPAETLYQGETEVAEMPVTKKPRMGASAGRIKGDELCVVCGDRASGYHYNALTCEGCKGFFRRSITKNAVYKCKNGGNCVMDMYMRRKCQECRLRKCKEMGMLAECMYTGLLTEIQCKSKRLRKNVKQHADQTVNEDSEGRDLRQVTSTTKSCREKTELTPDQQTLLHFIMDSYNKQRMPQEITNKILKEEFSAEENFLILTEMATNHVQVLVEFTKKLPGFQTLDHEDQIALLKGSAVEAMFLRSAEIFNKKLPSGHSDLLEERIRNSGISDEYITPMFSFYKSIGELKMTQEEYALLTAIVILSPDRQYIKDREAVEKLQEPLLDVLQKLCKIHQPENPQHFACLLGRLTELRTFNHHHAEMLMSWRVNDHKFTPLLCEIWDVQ

Assay [3] is described as follows: ATG_GRE_CIS: Attagene CIS-FACTORIAL HepG2 Assay for human Glucocorticoid Response Elements (GRE) (AID 2282947). As to conditions: HepG2 GRE cis-reporter, Attagene multiplex mRNA; actives raise or lower the signal. In outline: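 Transient MRTU transfection of human HepG2 liver cells; cis-regulated reporters report endogenous factors. 24 h dosing → RNA isolation → RT-PCR → 6-FAM primer extension → HpaI cut → CE fragment analysis. Bidirectional fit, DMSO negative control.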

The nature of assay [4]: ATG_ISRE_CIS: Attagene CIS-FACTORIAL HepG2 Assay for human Interferon Regulatory Factor 1 (IRF1) binding to an Interferon-Stimulated Response Element (ISRE) (AID 2282948). As to conditions: HepG2 ISRE cis-reporter (Attagene), mRNA transcription readout; actives raise or lower the signal. Summed up: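 Quantitation relies on labelled RT-PCR fragments separated by capillary electrophoresis. Human HepG2 cells bearing cis-promoter reporter constructs were treated 24 h; DMSO served as baseline for bidirectional fitting.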

A short description of assay [5]: ATG_M_32_CIS: Attagene CIS-FACTORIAL HepG2 Assay for M32 Transcription Factor (Internal Marker) (AID 2282949).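 Also: background control marker of the multiplexed CIS panel rather than a real target.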 To be noted: HepG2 Attagene cis-factorial M32 reporter, mRNA; actives raise or lower the signal. In outline:
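Fluorescent capillary electrophoresis peaks of HpaI-digested, FAM-labelled RT-PCR reporter products give the signal. Source: transiently transfected human liver HepG2 cells, 24 h after chemical dosing; bidirectional fitting against DMSO.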

The nature of assay [6]: ATG_M_06_CIS: Attagene CIS-FACTORIAL HepG2 Assay for M06 Transcription Factor (Internal Marker) (AID 2282950). As to conditions: HepG2 Attagene CIS-FACTORIAL M06 internal marker reporter; actives raise or lower the signal. In outline: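 Serves as a background control readout. Transfected HepG2 exposed to compounds for 24 h, then reporter transcripts quantified by fluorescent RT-PCR and capillary electrophoresis. Both directions fitted against DMSO baseline.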

In assay [7] the target is Hypoxia-inducible factor 1-alpha (Homo sapiens) (UniProt Q16665). Description: ATG_HIF1a_CIS: Attagene CIS-FACTORIAL HepG2 Assay for human Hypoxia Inducible Factor 1 (HIF1A) (AID 2282951). As to conditions: HepG2 Attagene cis-factorial HIF1a reporter transcription; actives raise or lower the signal. In outline: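 Endogenous-TF cis reporter readout, human HepG2 cells, 24 h incubation; mRNA detected via RT-PCR and capillary electrophoresis fluorescence; DMSO-normalised bidirectional fitting.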
Chain of Hypoxia-inducible factor 1-alpha (Homo sapiens) (Q16665 whole entry, looked up): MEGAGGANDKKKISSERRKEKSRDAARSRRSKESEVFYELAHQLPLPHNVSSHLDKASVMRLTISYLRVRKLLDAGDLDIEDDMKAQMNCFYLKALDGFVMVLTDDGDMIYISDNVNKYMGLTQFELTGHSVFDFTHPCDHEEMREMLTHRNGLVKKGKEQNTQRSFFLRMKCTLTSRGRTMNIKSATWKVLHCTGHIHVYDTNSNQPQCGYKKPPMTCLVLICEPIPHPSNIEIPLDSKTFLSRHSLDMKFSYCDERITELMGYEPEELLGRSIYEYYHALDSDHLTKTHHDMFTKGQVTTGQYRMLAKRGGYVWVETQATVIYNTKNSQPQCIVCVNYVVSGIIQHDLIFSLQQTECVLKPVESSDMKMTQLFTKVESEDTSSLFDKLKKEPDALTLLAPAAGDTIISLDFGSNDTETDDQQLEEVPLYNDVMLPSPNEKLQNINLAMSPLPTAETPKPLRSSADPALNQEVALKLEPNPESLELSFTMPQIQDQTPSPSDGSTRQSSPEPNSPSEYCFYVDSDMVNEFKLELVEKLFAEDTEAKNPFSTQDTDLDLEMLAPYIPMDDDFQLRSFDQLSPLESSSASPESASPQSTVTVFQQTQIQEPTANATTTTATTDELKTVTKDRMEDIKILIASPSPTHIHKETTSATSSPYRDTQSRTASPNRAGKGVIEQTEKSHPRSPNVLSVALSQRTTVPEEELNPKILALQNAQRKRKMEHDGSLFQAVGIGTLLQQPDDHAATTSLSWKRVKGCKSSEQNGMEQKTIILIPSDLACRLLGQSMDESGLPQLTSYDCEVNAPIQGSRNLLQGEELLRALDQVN

For assay [8], the target named is Hepatocyte nuclear factor 6 (Homo sapiens) (UniProt Q9UBC0). Kind of assay: ATG_HNF6_CIS: Attagene CIS-FACTORIAL HepG2 Assay for human Hepatocyte Nuclear Factor 6 (HNF6) (AID 2282952). To be noted: HepG2 Attagene cis-factorial HNF6 reporter transcription; actives raise or lower the signal. In outline: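 Reporter mRNA induction or loss in HepG2 after 24 h exposure; transient cis-MRTU transfection; fragments quantified by capillary electrophoresis; bidirectional analysis, DMSO as negative control.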
Chain of Hepatocyte nuclear factor 6 (Homo sapiens) (Q9UBC0 whole entry, looked up, the tested form may be a part): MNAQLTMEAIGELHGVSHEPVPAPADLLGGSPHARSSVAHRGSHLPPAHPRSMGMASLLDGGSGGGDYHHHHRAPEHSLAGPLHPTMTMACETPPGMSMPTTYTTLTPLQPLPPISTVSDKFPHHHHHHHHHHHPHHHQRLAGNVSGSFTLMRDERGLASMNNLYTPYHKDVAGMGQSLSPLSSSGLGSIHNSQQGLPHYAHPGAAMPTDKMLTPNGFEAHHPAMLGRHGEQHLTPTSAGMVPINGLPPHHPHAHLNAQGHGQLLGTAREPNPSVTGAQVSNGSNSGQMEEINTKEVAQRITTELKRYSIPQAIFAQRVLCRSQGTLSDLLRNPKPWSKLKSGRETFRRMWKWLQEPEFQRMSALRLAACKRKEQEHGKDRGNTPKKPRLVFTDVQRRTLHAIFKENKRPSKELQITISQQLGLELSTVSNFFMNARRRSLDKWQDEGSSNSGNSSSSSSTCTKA

In assay [9] the target is Heat shock factor protein 1 (Homo sapiens) (UniProt Q00613). Description: ATG_HSE_CIS: Attagene CIS-FACTORIAL HepG2 Assay for human Heat Shock Transcription Factor 1 (HSE) (AID 2282953). As to conditions: HepG2 HSE cis-reporter, Attagene RNA transcription; actives raise or lower the signal. Summed up: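 Endogenous transcription factor activity in transiently transfected HepG2, read as reporter mRNA by RT-PCR with fluorescent capillary electrophoresis after 24 h. Gain or loss of signal fitted versus DMSO baseline.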
Chain of Heat shock factor protein 1 (Homo sapiens) (Q00613 whole entry, looked up): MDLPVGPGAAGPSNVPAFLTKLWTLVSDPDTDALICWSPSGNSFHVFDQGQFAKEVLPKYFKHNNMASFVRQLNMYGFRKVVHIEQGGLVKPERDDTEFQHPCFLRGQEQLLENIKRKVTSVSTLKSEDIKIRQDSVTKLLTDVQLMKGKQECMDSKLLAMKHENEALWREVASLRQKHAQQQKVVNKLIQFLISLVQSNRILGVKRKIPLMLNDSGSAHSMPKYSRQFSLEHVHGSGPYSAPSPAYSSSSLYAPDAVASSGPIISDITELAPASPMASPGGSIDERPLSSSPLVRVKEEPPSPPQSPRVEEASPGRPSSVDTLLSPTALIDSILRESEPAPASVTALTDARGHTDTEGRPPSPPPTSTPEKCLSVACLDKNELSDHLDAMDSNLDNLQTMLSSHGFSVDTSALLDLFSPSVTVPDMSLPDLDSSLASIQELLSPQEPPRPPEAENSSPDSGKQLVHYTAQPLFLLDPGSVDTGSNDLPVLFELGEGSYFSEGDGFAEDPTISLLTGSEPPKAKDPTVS

Assay [10] in a line: ATG_MRE_CIS: Attagene CIS-FACTORIAL HepG2 Assay for human Metal Responsive Element (MRE) (AID 2282954). To be noted: HepG2 MRE cis-reporter transcription, Attagene multiplex; actives raise or lower the signal. In outline: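 Transient MRTU transfection of HepG2 (FuGene 6); 24 h dosing; total RNA → oligo(dT) RT, PCR, 6-FAM primer extension, HpaI cut, CE. Bidirectional fit vs DMSO.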

Assay [11] in a line: ATG_PBREM_CIS: Attagene CIS-FACTORIAL HepG2 Assay for human Phenobarbital-responsive Enhancer Module (PBREM) (AID 2282955). To be noted: HepG2 PBREM cis-reporter, Attagene multiplexed transcription; actives raise or lower the signal. In outline: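 Readout: reporter mRNA, fluorescent RT-PCR fragments separated by capillary electrophoresis. System: HepG2 transiently transfected with cis-regulated reporter units. Exposure: 24 h. Analysis: bidirectional, DMSO baseline.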

Assay [12] addresses Paired box protein Pax-6 (Homo sapiens) (UniProt P26367). Description: ATG_Pax6_CIS: Attagene CIS-FACTORIAL HepG2 Assay for human Paired Box 6 (PAX6) (AID 2282956). As to conditions: HepG2 CIS-FACTORIAL PAX6 reporter transcription, RNA readout; actives raise or lower the signal. In outline:
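After twenty-four hours of chemical exposure, transfected HepG2 cells are harvested for RNA. Cis-promoter reporter transcripts are amplified, fluorescently labelled and sized by capillary electrophoresis, with gain and loss of signal scored against DMSO.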

A short description of assay [13]: ATG_PXRE_CIS: Attagene CIS-FACTORIAL HepG2 Assay for human Pregnane X Receptor Element (PXRE) (AID 2282957). As to conditions: HepG2 Attagene CIS-FACTORIAL PXRE reporter, mRNA; actives raise or lower the signal. Summed up: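 Transiently transfected HepG2 cells were dosed and incubated for 24 h. RNA was then isolated, DNase-treated, reverse-transcribed and reporter sequences amplified. Labeled, HpaI-digested fragments were quantified by capillary electrophoresis against DMSO.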

Assay [14] can be described thus: ATG_PPRE_CIS: Attagene CIS-FACTORIAL HepG2 Assay for human Peroxisome Proliferator-activated Response Element (PPRE) (AID 2282958). To be noted: HepG2 PPRE cis-element reporter, Attagene transcription factor profiling; actives raise or lower the signal. Summed up: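 After human HepG2 hepatoma cells were transiently transfected with cis-promoter reporter constructs, they were exposed to test chemicals for 24 hours. Reporter RNA was then reverse-transcribed, PCR-amplified, FAM-labeled, HpaI-digested and quantified by capillary electrophoresis.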

Assay [15] is described as follows: ATG_RORE_CIS: Attagene CIS-FACTORIAL HepG2 Assay for human RAR-related Orphan Receptor Element (RORE) (AID 2282959). As to conditions: HepG2 Attagene cis-factorial RORE reporter, mRNA; actives raise or lower the signal. In outline:
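Measured here: transcript induction of a cis-regulated reporter in HepG2 cells transiently transfected via FuGene 6. After 24 h, RNA was processed by RT-PCR and fluorescent capillary electrophoresis; DMSO defined baseline activity.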

Assay [16] can be described thus: ATG_Sox_CIS: Attagene CIS-FACTORIAL HepG2 Assay for human SRY-box transcription factor (SOX) (AID 2282960). To be noted: HepG2 Attagene cis-factorial SOX reporter, mRNA; actives raise or lower the signal. In outline:
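Using transiently transfected HepG2 cells, reporter transcription driven by cis elements was assessed 24 h after dosing. Signal was fluorescence of capillary-separated RT-PCR products, with DMSO defining baseline activity.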

Assay [17] deals with Transcription factor Sp1 (Homo sapiens) (UniProt P08047). Description: ATG_Sp1_CIS: Attagene CIS-FACTORIAL HepG2 Assay for human Specificity Protein 1 (Sp1) (AID 2282961). To be noted: HepG2 Sp1 cis-reporter transcription, actives raise or lower the signal. In outline: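 After transient transfection of HepG2 cells with cis-promoter reporter units and 24 h chemical treatment, reporter transcripts were quantified by RT-PCR and capillary electrophoresis fluorescence. Gain- and loss-of-signal fitted against DMSO.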
Chain of Transcription factor Sp1 (Homo sapiens) (P08047 whole entry, looked up): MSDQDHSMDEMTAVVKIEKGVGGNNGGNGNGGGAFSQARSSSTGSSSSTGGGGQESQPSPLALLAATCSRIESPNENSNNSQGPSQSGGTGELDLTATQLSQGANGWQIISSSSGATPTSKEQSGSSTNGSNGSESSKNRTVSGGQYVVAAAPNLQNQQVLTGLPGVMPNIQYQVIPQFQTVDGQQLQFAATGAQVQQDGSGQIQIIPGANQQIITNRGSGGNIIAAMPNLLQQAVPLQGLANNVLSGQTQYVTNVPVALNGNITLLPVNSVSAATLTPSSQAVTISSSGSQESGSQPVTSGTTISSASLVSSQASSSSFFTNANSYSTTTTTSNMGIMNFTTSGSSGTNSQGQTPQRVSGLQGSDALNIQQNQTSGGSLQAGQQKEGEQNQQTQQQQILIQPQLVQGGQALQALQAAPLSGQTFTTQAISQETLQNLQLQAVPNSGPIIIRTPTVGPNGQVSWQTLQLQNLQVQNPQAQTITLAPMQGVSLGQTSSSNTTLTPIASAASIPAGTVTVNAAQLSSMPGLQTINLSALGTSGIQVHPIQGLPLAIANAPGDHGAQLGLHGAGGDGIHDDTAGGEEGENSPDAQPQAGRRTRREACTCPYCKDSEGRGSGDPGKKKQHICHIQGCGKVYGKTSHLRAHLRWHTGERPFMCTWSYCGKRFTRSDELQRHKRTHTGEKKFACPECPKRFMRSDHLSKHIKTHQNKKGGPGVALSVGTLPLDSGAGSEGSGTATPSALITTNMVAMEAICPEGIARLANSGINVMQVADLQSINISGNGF

Assay [18] is described as follows: ATG_SREBP_CIS: Attagene CIS-FACTORIAL HepG2 Assay for human Sterol Regulatory Element Binding (SREBP) (AID 2282962). As to conditions: HepG2 Attagene cis-factorial SREBP reporter, mRNA; actives raise or lower the signal. Summed up: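 Twenty-four hours after chemical dosing of transfected HepG2 cultures, reporter RNA was converted to cDNA, amplified, end-labelled with 6-FAM and resolved by capillary electrophoresis. Responses were fitted relative to DMSO.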

For assay [19], the target named is Signal transducer and activator of transcription 3 (Homo sapiens) (UniProt P40763). Kind of assay: ATG_STAT3_CIS: Attagene CIS-FACTORIAL HepG2 Assay for human Signal Transducer and Activator of Transcription 3 (STAT3) (AID 2282963). To be noted: HepG2, Attagene cis-factorial STAT3 reporter transcription; actives raise or lower the signal. Summed up:
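Endogenous STAT3-responsive cis-element activity was read in transiently transfected HepG2 cells after 24 h treatment. Reporter transcripts were quantified via RT-PCR and capillary electrophoresis, with DMSO as negative control and bidirectional curve fitting.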

Assay [20] in a line: ATG_TA_CIS: Attagene CIS-FACTORIAL HepG2 Assay for human TA Basal Promoter (AID 2282964). As to conditions: HepG2 Attagene CIS-factorial TA basal promoter reporter; actives raise or lower the signal. In outline: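 Background-control readout: TA basal promoter reporter mRNA, fitted in both directions relative to DMSO. Measured by RT-PCR and capillary electrophoresis 24 hours after treating HepG2 human liver cells transiently carrying multiplexed cis-regulated reporter constructs.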

Chain of Signal transducer and activator of transcription 3 (Homo sapiens) (P40763 whole entry, looked up): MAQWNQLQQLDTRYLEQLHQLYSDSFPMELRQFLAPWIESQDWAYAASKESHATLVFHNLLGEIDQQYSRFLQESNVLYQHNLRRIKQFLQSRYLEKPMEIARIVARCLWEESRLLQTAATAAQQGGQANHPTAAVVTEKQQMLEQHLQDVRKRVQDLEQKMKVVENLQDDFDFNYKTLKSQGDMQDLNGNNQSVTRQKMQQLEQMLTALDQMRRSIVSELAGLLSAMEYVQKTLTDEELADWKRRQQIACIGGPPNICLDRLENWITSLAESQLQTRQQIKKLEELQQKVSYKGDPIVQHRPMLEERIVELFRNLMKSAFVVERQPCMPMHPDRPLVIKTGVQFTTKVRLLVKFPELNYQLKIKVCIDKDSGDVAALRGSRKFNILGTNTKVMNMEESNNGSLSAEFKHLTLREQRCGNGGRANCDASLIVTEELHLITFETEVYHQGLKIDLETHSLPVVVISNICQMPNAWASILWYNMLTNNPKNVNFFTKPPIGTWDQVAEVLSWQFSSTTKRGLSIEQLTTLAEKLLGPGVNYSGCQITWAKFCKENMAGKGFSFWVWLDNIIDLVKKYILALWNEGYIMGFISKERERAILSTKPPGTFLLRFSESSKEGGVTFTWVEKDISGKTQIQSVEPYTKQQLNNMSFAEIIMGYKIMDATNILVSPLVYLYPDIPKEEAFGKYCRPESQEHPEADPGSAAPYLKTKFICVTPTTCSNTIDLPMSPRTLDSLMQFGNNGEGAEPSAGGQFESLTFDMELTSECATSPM
Chain of Paired box protein Pax-6 (Homo sapiens) (P26367 whole entry, looked up): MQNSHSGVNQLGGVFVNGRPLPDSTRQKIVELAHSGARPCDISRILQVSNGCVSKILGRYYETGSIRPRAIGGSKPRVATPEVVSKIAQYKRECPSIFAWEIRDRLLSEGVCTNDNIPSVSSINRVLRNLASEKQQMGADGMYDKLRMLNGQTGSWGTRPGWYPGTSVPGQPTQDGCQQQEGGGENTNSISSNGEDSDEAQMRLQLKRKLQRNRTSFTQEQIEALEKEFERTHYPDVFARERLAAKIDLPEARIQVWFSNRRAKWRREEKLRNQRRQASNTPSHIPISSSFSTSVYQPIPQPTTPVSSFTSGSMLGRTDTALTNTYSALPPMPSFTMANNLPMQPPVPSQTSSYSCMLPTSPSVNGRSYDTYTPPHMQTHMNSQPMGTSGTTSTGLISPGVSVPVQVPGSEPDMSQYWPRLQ

Consider `C=CC(F)(F)C(F)(F)C(F)(F)C(F)(F)C(F)(F)C(F)(F)C(F)(F)C(F)(F)C=C`, for which the molecule was called inactive in assay [1], in assay [2], in assay [3], in assay [4], in assay [5] and in assay [6]. Besides, the result in [7], in [8], in assay [9], in [10], in [11] and in assay [12] was inactive. In addition, the call in assay [13], in assay [14], in assay [15], in assay [16], in assay [17] and in [18] was inactive. In addition, the result in [19] and in assay [20] was inactive.

With `OCCCC(F)(F)C(F)(F)C(F)(F)C(F)(F)C(F)(F)C(F)(F)C(F)(F)F`, the molecule was called inactive in assay [1], in assay [2], in [3], in assay [4], in assay [5] and in assay [9]. Also, the molecule was called inactive in [10], in [11], in assay [13], in [14], in [16] and in assay [17]. In addition, the molecule was classed as inactive in assay [18], in [19] and in assay [20]. Also, the AC50 was 96.3 µM (active) in assay [3]; 233 µM (active) in assay [5]; 95.1 µM (active) in assay [9]; 50 µM (active) in [10]; 150 µM (active) in assay [11]; 50 µM (active) and 41.8 µM (active) in assay [12]. The AC50 in assay [13] was 79.6 µM (active); in assay [16] it was 68.9 µM (active); in assay [17] it was 96.5 µM (active); in [18], 50 µM (active); in assay [19], 78.9 µM (active).

Regarding `CC(C)(C)c1ccc(OC2CCCCC2O)cc1` (stereo not given), the result in [1], in assay [2], in assay [3], in [4], in assay [5] and in [6] was inactive. In addition, the outcome in [7], in assay [8], in assay [10], in assay [12], in assay [14] and in [15] was inactive. The outcome in assay [16], in assay [17], in [19] and in assay [20] was inactive. Moreover, the concentration at half-maximal activity (AC50) was 26.1 µM (active) in assay [11], 1.73 µM (active) in assay [13] and 26.5 µM (active) in assay [18].
